Results: PubChem BioAssay (NCATS)
Results filed as inconclusive are left out. A call without a number means that no potency is given here. Active and inactive are the calls of the source. Calls follow the shape of the dose curve; as a rule, active = well fitted inhibition curve with a large enough effect; inconclusive = small, poorly fitted or top-dose-only effect; inactive = flat fitted curve, though single readings scatter.

Biological target: Ubiquitin carboxyl-terminal hydrolase 1 (Homo sapiens) (UniProt O94782)
Assay: Inhibitors of USP1/UAF1: Pilot qHTS (AID 504865);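 also: rhodamine fluorescence freed from ubiquitin-rhodamine substrate followed over time; top concentration of the series differs between compounds; nearly all actives have a fitted effect of over 35% in size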
Conditions: purified USP1/UAF1, Ub-rhodamine cleavage fluorescence; series mostly up to 114 µM
Procedure, shortened: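 Enzyme-free wells gave the negative control, while test wells held 1nM USP1/UAF1 preincubated with compound for 15 min at room temperature. Ub-Rho at 150nM final started the reaction, and fluorescence at 480/540 nm was recorded kinetically.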

Sequence of Ubiquitin carboxyl-terminal hydrolase 1 (Homo sapiens) (O94782 whole entry, looked up): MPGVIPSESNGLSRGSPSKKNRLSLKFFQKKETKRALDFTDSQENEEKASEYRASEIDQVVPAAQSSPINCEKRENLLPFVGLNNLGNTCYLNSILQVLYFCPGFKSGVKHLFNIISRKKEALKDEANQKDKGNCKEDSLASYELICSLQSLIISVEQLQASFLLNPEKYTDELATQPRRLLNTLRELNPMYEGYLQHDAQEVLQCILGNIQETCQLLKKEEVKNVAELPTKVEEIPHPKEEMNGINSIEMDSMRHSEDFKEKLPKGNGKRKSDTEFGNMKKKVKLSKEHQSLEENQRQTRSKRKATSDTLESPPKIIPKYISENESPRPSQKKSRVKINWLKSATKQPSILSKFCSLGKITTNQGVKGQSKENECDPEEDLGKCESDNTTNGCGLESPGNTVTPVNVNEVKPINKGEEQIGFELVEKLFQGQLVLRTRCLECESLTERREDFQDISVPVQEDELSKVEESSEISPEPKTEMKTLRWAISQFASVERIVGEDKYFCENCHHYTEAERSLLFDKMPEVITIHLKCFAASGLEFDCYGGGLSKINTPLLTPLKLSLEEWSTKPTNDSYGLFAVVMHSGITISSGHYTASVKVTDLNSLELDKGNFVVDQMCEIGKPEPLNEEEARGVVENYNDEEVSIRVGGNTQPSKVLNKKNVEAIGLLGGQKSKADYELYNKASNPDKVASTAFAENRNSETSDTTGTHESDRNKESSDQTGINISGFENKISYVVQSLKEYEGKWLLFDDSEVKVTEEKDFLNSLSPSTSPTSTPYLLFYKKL

Structure (SMILES) | Potency
CC(C)(COP(=O)(O)OP(=O)(O)OC[C@H]1O[C@@H](n2cnc3c(N)ncnc32)[C@H](O)[C@@H]1OP(=O)(O)O)C(O)C(=O)NCCC(=O)NCCS (some centres not stated) | inactive
CC(CN(C)C)CN1c2ccccc2Sc2ccc(C(F)(F)F)cc21 (configuration not stated) | inactive
CCCCC[C@H](O)/C=C/[C@@H]1[C@H]2C/C(=C/CCCC(=O)O)O[C@H]2C[C@H]1O | inactive
C=CCN1CCCC1CNC(=O)c1cc(S(N)(=O)=O)cc(OC)c1OC (configuration not stated) | inactive
O[C@@H]([C@H](O)[C@H](O)CBr)[C@H](O)CBr | inactive
[O]=[Bi][O][Bi]=[O] | inactive
CSCCC(N)C(=O)O (configuration not stated) | inactive
COC(=O)C(CN)c1c[nH]c2ccc(OC)cc12 (configuration not stated) | inactive
CCOC(=S)SSC(=S)OCC | inactive
Cc1cccc(Nc2ncccc2C(=O)O)c1C | inactive
CN1c2c(nc(N)[nH]c2=O)NCC1CNc1ccc(C(=O)NC(CCC(=O)O)C(=O)O)cc1 (configuration not stated) | inactive
FC(F)(F)C(F)(F)C(F)(F)C(F)(F)C(F)(F)F | inactive
CC1C(=O)CC2C3(C)CCC2(C(C)C(=O)O)C(=O)C13 (configuration not stated) | inactive
O=P(O)(O)OP(=O)(O)OP(=O)(O)O | inactive
COC1=C(OC)C(=O)C(C/C=C(\C)CC/C=C(\C)CC/C=C(\C)CC/C=C(\C)CC/C=C(\C)CC/C=C(\C)CC/C=C(\C)CC/C=C(\C)CC/C=C(\C)CCC=C(C)C)=C(C)C1=O | inactive
CC(=O)Oc1cccc2c1C(=O)c1c(OC(C)=O)cc(C(=O)O)cc1C2=O | inactive
CC1CCCCN1CCCOC(=O)c1ccccc1 (configuration not stated) | inactive
